Assay outcomes from PubChem.
gsp ag: qHTS for Agonist of gsp, the Etiologic Mutation Responsible for Fibrous Dysplasia/McCune-Albright Syndrome: qHTS. Potency, µM (titrated, usually from 76.9 µM), for the others: at the highest dose activation (cAMP increase), actives largely listed as activators. gsp mutant cells, cAMP HTRF, 30 min. AID 624287, 2012. 340,000 tested, 0.13% active; active = well fitted activation curve with a large enough effect; inconclusive = small, poorly fitted or top-dose-only effect, or another doubt; inactive = no such curve, though single readings can be large or run the other way; cell line not stated here;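 note: phosphodiesterase inhibitor Ro 20-1724 added with compounds to block cAMP breakdown; potency is the fitted concentration of half-maximal effect; nearly all actives have a fitted effect of over 60% in size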
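Cells in DMEM/10% FBS with G418 were pretreated with compounds in DMSO plus […] (300 uM stock) for 30 min at 37C. cAMP was measured by HTRF (cAMP-d2 plus anti-cAMP antibody-K) after 30 min at room temperature.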
ClpP mod: qHTS Assay for Activators of ClpP | ATP-dependent Clp protease proteolytic subunit (Bacillus subtilis (strain 168)), P80244 | purified B. subtilis ClpP, FRET peptide cleavage, 20 min | Potency, µM (titrated, usually from 57.5 µM), for the others: at the top dose activity change, negative = active | 340,000 tested, 1.9% active | AID 651965, 2013; active = well fitted falling curve with a large enough effect; inconclusive = small, poorly fitted or top-dose-only effect; inactive = no such curve, though single readings can be large or run the other way; note: potency is the fitted concentration of half-maximal effect; the source files actives as falling curves though it sought activators and does not explain the sign; nearly all actives have a fitted effect of over 65% in size
Target sequence (P80244 whole entry, looked up): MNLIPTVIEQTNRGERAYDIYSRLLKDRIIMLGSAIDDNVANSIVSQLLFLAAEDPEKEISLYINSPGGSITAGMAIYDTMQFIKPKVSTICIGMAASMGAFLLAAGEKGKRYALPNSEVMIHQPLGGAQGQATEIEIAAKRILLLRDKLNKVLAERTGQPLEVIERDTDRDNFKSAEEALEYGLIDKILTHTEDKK
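Buffer: 100 mM Tris/HCl pH8, 100 mM KCl, 0.05% low protease BSA, 2.5% glycerol, 0.01% Tween-20. ClpP 10 microg/mL final; 20 min RT; delta FRET normalized to ADEP and DMSO controls.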
Akt phos inh: HTS Assay for Inhibitors of Akt Phophorylation: Primary Screen; Neuro2A IGF-stimulated pAkt S473 HTRF, 20 min; hits give low values; activity change, % for hits at 50 µM; 360,000 tested, 0.32% active; in the data active = activity change below about -80%; inconclusive = mostly about -51% to -80%; note: % is set by controls: 0 for no effect and ±100 for the full control effect
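Single-point screen (50 µM final compound) in Neuro2A cells stimulated 20 min with 6 nM IGF at 37 deg C. After lysis, Ser473-phosphorylated Akt read by HTRF (ex 330 nm, em 615/665 nm) as the 665/615 ratio.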
RXFP1 agonist: qHTS Assay for Agonists of the Relaxin Receptor RXFP1; 370,000 tested, 0.3% active; Potency, µM (doses to about 57.5 µM), without a hit: at the top dose activation, most hits filed as activators; HEK293T-RXFP1 cAMP TR-FRET, 30 min; response scale: percent of porcine relaxin response, buffer zero; Relaxin receptor 1 (Homo sapiens), Q9HBX9; active = well fitted activation curve with a large enough effect; inconclusive = small, poorly fitted or top-dose-only effect; note: potency is the fitted concentration of half-maximal effect; % is set by controls: 0 for no effect and ±100 for the full control effect; nearly all actives have a fitted effect of over 60% in size
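HEK293T cells stably expressing RXFP1 were pretreated with the PDE4 inhibitor Ro 20174, exposed to compounds for 30 min at 37C, lysed, and cAMP was read by TR-FRET. Data normalized to buffer (basal) and 29 nM porcine relaxin (100%).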
gsp antagonist: qHTS for Antagonists of gsp, the Etiologic Mutation Responsible for Fibrous Dysplasia/McCune-Albright Syndrome: qHTS; gsp-mutant cells, cAMP HTRF, 30 min; 340,000 tested, 0.4% active; Potency, µM (series often up to 76.9 µM), inactives show top-dose activity change, negative = inhibition, most hits filed as inhibitors; AID 624288, 2012; calls by dose curve; cell line not stated here;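 note: intracellular cAMP measured with PDE inhibitor Ro 20-1724 present during compound exposure; potency is the fitted concentration of half-maximal effect; % is set by controls: 0 for no effect and ±100 for the full control effect; nearly all actives have a fitted effect of over 65% in size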
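G418-selected cells were plated in DMEM/10% FBS for 16-24 h at 37C, then treated with compounds plus the PDE inhibitor […] (300 uM solution added) for 30 min at 37C. Intracellular cAMP was measured by HTRF after 30 min lysis at room temperature.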
RXFP1 antagonist: qHTS Assay for Antagonists of the Relaxin Receptor RXFP1. Relaxin receptor 1 (Homo sapiens), Q9HBX9. 350,000 tested, 0.59% active. activity change, negative = inhibition, % at 57.5 µM. HEK293-RXFP1, relaxin-stimulated cAMP HTRF, 30 min; hits give low values. AID 1259400, 2018;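 active = activity change of -60% or lower, but not beyond a set lower limit; inconclusive = change between -60% and -40%, or beyond the set limit; inactive = change above -40%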; note: % is set by controls: 0 for no effect and ±100 for the full control effect
The depositor's hits bear a star; i = inactive; u = inconclusive; x = no result shown; [ ] = dose if it differs, or a comment. Compounds with a hit are over-represented: about 2.7% of the library has one in this group of screens.

SMILES	gsp ag	ClpP mod	Akt phos inh	RXFP1 agonist	gsp antagonist	RXFP1 antagonist
CCCOc1ccc(CNC(=O)CCCn2nc(C)c3sc4ccccc4c3c2=O)cc1	x	-2%	x	-3%	x	3
COc1ccc(N2CCN(CCNC(=O)CCCn3c(=O)[nH]c4cc(Cl)ccc4c3=O)CC2)cc1	0%	28µM*	i	0%	8%	1
CC(=O)c1ccc(OCC(O)CN2CCN(S(=O)(=O)c3c(C)cc(C)cc3C)CC2)cc1 (stereo not given)	-5%[15.4 µM]	20µM*	i	-2%	0%	-23
Nc1cccc(-c2nc3ccc(N)cc3s2)c1	u	14µM*	i	14%	-10%	x
COc1ccc(C)cc1NC(=O)CCS(=O)(=O)c1cc2c3c(c1)CCN3C(=O)CC2	x	0%	x	-1%	x	x
Cc1ccc(-c2cccc(NC(=O)C3C(C(=O)O)[C@@H]4C=C[C@H]3C4)c2)o1 (stereo not given in full)	-22%	-5%	i	1%	8%	-16
CCc1ccc(C(=O)c2c(N)c(-c3nc(-c4ccc5c(c4)OCO5)cs3)c3ccccn23)cc1	x	-3%	x	5%	x	1
COc1ccc(-c2nc(CN3CCN(c4ncnc5ccccc45)CC3)c(C)o2)c(OC)c1	-19%	-3%	i	2%	32µM*	-14
COC1C(CO)OC(n2c3c(Cl)cccc3c3c4c(c5c6cccc(Cl)c6[nH]c5c32)C(=O)NC4=O)C(O)C1O (stereo not given)	u	0%	i	x	28%	8
O=[N+]([O-])c1ccc(O)c(Nc2ncnc3ccc(Br)cc23)c1	0%	x	i	3%	35µM*	-10
COc1c(Cl)cc(Cl)cc1/C=C(\C#N)c1nc2ccccc2[nH]1	x	20µM*	x	8%	x	x
O=C(c1coc(=O)c(Br)c1)N1CCC(C(O)(c2ccccc2)c2ccccc2)CC1	1%[15.4 µM]	u	i	2%	15%	-13
O=C(Nc1ccc(-c2n[nH]c(=S)o2)cc1)c1ccccc1Br	-31%	-7%	i	-1%	-21%	-3
COC(=O)CCC(=O)NC(=S)Nc1sc(C)c(C)c1C(N)=O	36%	0%	i	u	16%	-23
CCOc1cc(/C=C2\SC(=O)N(c3ccc(O)cc3)C2=O)ccc1O	10%	0%	i	-2%	32µM*	-18
O=C(Nc1nc(-c2ccco2)c(-c2ccco2)s1)C1CCC1	-28%	u	i	0%	-10%	-61*
Cc1ccc(N2C(=O)c3ccccc3NC2C(C)Cc2ccc3c(c2)OCO3)cc1 (stereo not given)	6%	32µM*	x	6%	u	8
COc1cc(/C=C2\SC(=O)NC2=O)ccc1Oc1ccc([N+](=O)[O-])cn1	7%[15.4 µM]	x	i	0%	-29%	-15
COc1cc(Cl)ccc1OCc1cc(C(=O)NC(C)Cc2cccnc2)no1 (stereo not given)	-6%	28µM*	i	3%	3%	-7
COc1ccc(C(=O)N2CCN(C)C(C)C2)cc1OC1CCN(C(C)=O)CC1 (stereo not given)	0%	0%	i	-2%	3%	8
CN(C)CCN(Cc1ccsc1)c1ccccn1	x	x	x	x	x	3
O=C(CCc1nc2ccccc2c(=O)[nH]1)Nc1ccc(F)c([N+](=O)[O-])c1	64%[15.4 µM]	0%	i	4%	-4%	-3
COc1ccccc1CCC(=O)Nc1ccc2c(c1)CN(Cc1ccc(C)o1)CC2	6%	1%	i	-2%	-5%	11
COc1cccc(NC(=O)CSc2nc3c(sc4ccccc43)c(=O)n2CCN(C)C)c1	-1%[15.4 µM]	x	i	4%	4%	-64*
CCOC(=O)Nc1nnc(-c2cccc(OC)c2)s1	-30%	7%	i	1%	-3%	-1
CCC(CC)c1nn2c(N)c(/C=C3\C(C)=Nc4ccccc43)c(=O)nc2s1	-10%[15.4 µM]	x	i	-1%	-15%	-69*
